# In all, about 5,500 compounds went through this assay and about 2,000 (36%) were called active. Not shown: some 18% with an inconclusive outcome. The list shows a part of the results. Unmarked numbers belong to inactive results. Rule as the data show it: active = normalized growth mostly below about 0.91 (no sharp cut-off); inconclusive = no clear call, values can overlap the other calls; inactive = mostly above about 0.92.
# Test: chemical genetic growth profiling, strain panel (AID 1159580);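 also: tested at 20 µM; growth read once vehicle control cultures reached saturation at 30 °C; 1 = growth at the plate median or of vehicle wells; lower values mean less growth of the strain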
# Conditions: S. cerevisiae deletion strains, growth OD
compound,measurement,setting,value
O=S1OCC2C(CO1)C1(Cl)C(Cl)=C(Cl)C2(Cl)C1(Cl)Cl (centres undefined),normalized growth,"locus YAL013W, strain DEP1, stronger effect = lower value",0.973
same,normalized growth,"locus YAL021C, strain ccr4, stronger effect = lower value",0.982
same,normalized growth,"locus YAL026C, strain drs2, stronger effect = lower value",0.98
same,normalized growth,"locus YAL030W, strain snc1, stronger effect = lower value",0.993
same,normalized growth,"locus YBL061C, strain skt5, stronger effect = lower value",1
same,normalized growth,"locus YBR009C, strain hhf1, stronger effect = lower value",0.989
same,normalized growth,"locus YBR021W, strain FUR4, stronger effect = lower value",0.993
same,normalized growth,"locus YBR023C, strain chs3, stronger effect = lower value",0.987
same,normalized growth,"locus YBR171W, strain sec66, stronger effect = lower value",0.974
same,normalized growth,"locus YBR229C, strain ROT2, stronger effect = lower value",0.998
same,normalized growth,"locus YBR231C, strain swc5, stronger effect = lower value",0.992
same,normalized growth,"locus YBR279W, strain paf1, stronger effect = lower value",1
same,normalized growth,"locus YCL011C, strain gbp2, stronger effect = lower value",0.98
same,normalized growth,"locus YCL016C, strain dcc1, stronger effect = lower value",0.999
same,normalized growth,"locus YCL029C, strain bik1, stronger effect = lower value",0.972
same,normalized growth,"locus YCL061C, strain MRC1, stronger effect = lower value",0.983
same,normalized growth,"locus YCL069W, strain vba3, stronger effect = lower value",0.99
same,normalized growth,"locus YCR088W, strain abp1, stronger effect = lower value",0.98
same,normalized growth,"locus YDL005C, strain med2, stronger effect = lower value",1
same,normalized growth,"locus YDL035C, strain GPR1, stronger effect = lower value",0.983
same,normalized growth,"locus YDL040C, strain nat1, stronger effect = lower value",0.994
same,normalized growth,"locus YDL074C, strain BRE1, stronger effect = lower value",0.999
same,normalized growth,"locus YDL101C, strain DUN1, stronger effect = lower value",0.972
same,normalized growth,"locus YDL134C, strain PPH21, stronger effect = lower value",0.997
same,normalized growth,"locus YDL185W, strain tfp1, stronger effect = lower value",0.948
same,normalized growth,"locus YDL192W, strain arf1, stronger effect = lower value",0.98
same,normalized growth,"locus YDR001C, strain nth1, stronger effect = lower value",0.974
same,normalized growth,"locus YDR069C, strain doa4, stronger effect = lower value",0.973
same,normalized growth,"locus YDR101C, strain arx1, stronger effect = lower value",0.992
same,normalized growth,"locus YDR137W, strain rgp1, stronger effect = lower value",1.17 [resistant] (active)
same,normalized growth,"locus YDR150W, strain NUM1, stronger effect = lower value",0.991
same,normalized growth,"locus YDR159W, strain sac3, stronger effect = lower value",0.893
same,normalized growth,"locus YDR162C, strain NBP2, stronger effect = lower value",0.946
same,normalized growth,"locus YDR195W, strain ref2",1.04
same,normalized growth,"locus YDR297W, strain sur2, stronger effect = lower value",0.983
same,normalized growth,"locus YDR318W, strain mcm21, stronger effect = lower value",0.973
same,normalized growth,"locus YDR334W, strain swr1, stronger effect = lower value",0.99
same,normalized growth,"locus YDR335W, strain msn5, stronger effect = lower value",0.995
same,normalized growth,"locus YDR388W, stronger effect = lower value",0.981
same,normalized growth,"locus YDR392W, strain spt3, stronger effect = lower value",0.823
same,normalized growth,"locus YDR502C, strain sam2, stronger effect = lower value",0.96
same,normalized growth,"locus YEL003W, strain gim4, stronger effect = lower value",0.931
same,normalized growth,"locus YEL037C, strain rad23, stronger effect = lower value",1
same,normalized growth,"locus YEL061C, strain CIN8 (second series), stronger effect = lower value",0.983
same,normalized growth,"locus YEL061C, strain CIN8, stronger effect = lower value",0.992
same,normalized growth,"locus YER015W, strain faa2, stronger effect = lower value",0.993
same,normalized growth,"locus YER016W, strain bim1, stronger effect = lower value",0.991
same,normalized growth,"locus YER110C, stronger effect = lower value",0.986
same,normalized growth,"locus YER111C, strain swi4, stronger effect = lower value",0.997
same,normalized growth,"locus YER155C, strain BEM2 (second series), stronger effect = lower value",0.988
same,normalized growth,"locus YER155C, strain BEM2, stronger effect = lower value",0.973
same,normalized growth,"locus YER167W, strain BCK2, stronger effect = lower value",0.966
same,normalized growth,"locus YFR010W, strain ubp6, stronger effect = lower value",0.984
same,normalized growth,"locus YGL078C, strain dbp3, stronger effect = lower value",0.968
same,normalized growth,"locus YGL086W, strain mad1, stronger effect = lower value",0.975
same,normalized growth,"locus YGL167C, strain pmr1, stronger effect = lower value",0.989
same,normalized growth,"locus YGL173C, strain kem1, stronger effect = lower value",0.992
same,normalized growth,"locus YGL227W, strain vid30, stronger effect = lower value",0.987
same,normalized growth,"locus YGL240W, strain doc1, stronger effect = lower value",0.988
same,normalized growth,"locus YGL248W, strain PDE1, stronger effect = lower value",1.01
same,normalized growth,"locus YGL253W, strain hxk2, stronger effect = lower value",0.987
same,normalized growth,"locus YGR078C, strain PAC10, stronger effect = lower value",0.97
same,normalized growth,"locus YGR135W, strain pre9, stronger effect = lower value",0.978
same,normalized growth,"locus YGR229C, strain SMI1, stronger effect = lower value",0.992
same,normalized growth,"locus YGR252W, strain gcn5, stronger effect = lower value",0.984
same,normalized growth,"locus YHR013C, strain ard1, stronger effect = lower value",0.862
same,normalized growth,"locus YHR027C, strain rpn1, stronger effect = lower value",0.996
same,normalized growth,"locus YHR030C, strain SLT2, stronger effect = lower value",0.979
same,normalized growth,"locus YHR079C, strain IRE1 (second series), stronger effect = lower value",0.977
same,normalized growth,"locus YHR094C, strain hxt1, stronger effect = lower value",0.971
same,normalized growth,"locus YHR129C, strain ARP1, stronger effect = lower value",1.01
same,normalized growth,"locus YHR142W, strain chs7, stronger effect = lower value",0.971
same,normalized growth,"locus YHR200W, strain rpn10, stronger effect = lower value",0.972
same,normalized growth,"locus YIL066C, strain RNR3, stronger effect = lower value",0.966
same,normalized growth,"locus YIL073C, strain SPO22, stronger effect = lower value",0.887
same,normalized growth,"locus YIL125W, strain kgd1, stronger effect = lower value",0.982
same,normalized growth,"locus YIR030C, strain dcg1, stronger effect = lower value",0.98
same,normalized growth,"locus YJL092W, strain hpr5, stronger effect = lower value",0.987
same,normalized growth,"locus YJL095W, strain BCK1 (second series), stronger effect = lower value",1.01
same,normalized growth,"locus YJL095W, strain BCK1, stronger effect = lower value",0.999
same,normalized growth,"locus YJL115W, strain asf1, stronger effect = lower value",0.977
same,normalized growth,"locus YJL129C, strain trk1, stronger effect = lower value",0.888
same,normalized growth,"locus YJL134W, strain LCB3, stronger effect = lower value",0.966
same,normalized growth,"locus YJL154C, strain vps35, stronger effect = lower value",0.983
same,normalized growth,"locus YJL164C, strain tpk1, stronger effect = lower value",0.942
same,normalized growth,"locus YJL166W, strain qcr8, stronger effect = lower value",0.875 (active)
same,normalized growth,"locus YJL168C, strain set2, stronger effect = lower value",0.974
same,normalized growth,"locus YJL187C, strain SWE1 (second series), stronger effect = lower value",0.979
same,normalized growth,"locus YJL187C, strain SWE1, stronger effect = lower value",0.995

# Source: PubChem BioAssay AID1159580 (chemical genetic matrix, 2015)
